# Source: the supplement of paper PMC8975748
# Counter-ions that a name gives are not always drawn.
# Tested on: Saccharomyces cerevisiae BY4741 SeMeCo community
# Assay: z-score of subpopulation abundance vs DMSO median, subpopulation auxotrophic for HM; higher = larger share of this subpopulation than in DMSO controls
# Conditions: 10 µM; 24 h; SM minimal medium; subpopulation (auxotrophy): HM
# Experimental: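 Fluorescent four-plasmid SeMeCo (self-establishing metabolically cooperating S. cerevisiae BY4741 community; plasmids pH-mRuby2, pL-mWasabi, pU-eCFP, pM-TagRFP657) was grown 24 h in minimal SM medium with each Selleck FDA-approved drug at 10 µM in 384-well plates. Cells were fixed and imaged by high-content confocal microscopy. For each auxotrophic subpopulation (and the prototroph), a z-score gives the deviation from the DMSO vehicle-control population median.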
row,SMILES,z-score of subpopulation abundance
1,Clc1ccc2c(N3CCN(CCCN4CCN(c5ccnc6cc(Cl)ccc56)CC4)CC3)ccnc2c1 [Piperaquine phosphate],1.16
2,CC1(C)S[C@@H]2[C@H](NC(=O)C(c3ccccc3)S(=O)(=O)O)C(=O)N2[C@H]1C(=O)O (stereo not given in full) [Sulbenicillin Sodium],-0.06
3,CSc1nc2cc(Cl)c(Oc3cccc(Cl)c3Cl)cc2[nH]1 [Triclabendazole],-3.03
4,CNCCC(Oc1ccc(C(F)(F)F)cc1)c1ccccc1 (stereo not given) [Fluoxetine HCl],-0.49
5,OCCN1CCN(CC/C=C2/c3ccccc3Sc3ccc(C(F)(F)F)cc32)CC1 [Flupenthixol dihydrochloride],0.47
6,Cc1c(Nc2ncccc2C(=O)O)cccc1C(F)(F)F [Flunixin Meglumin],-0.07
7,Cc1nc2n(c(=O)c1CCN1CCC(c3noc4cc(F)ccc34)CC1)CCCC2O (stereo not given) [Paliperidone],0.04
8,N[C@@H]1CCCCN(c2c(F)cc3c(=O)c(C(=O)O)cn(C4CC4)c3c2Cl)C1 [Besifloxacin HCl],-0.14
9,CC(=O)OCC1=C(C(=O)O)N2C(=O)[C@@H](NC(=O)CSc3ccncc3)[C@H]2SC1 [Cephapirin Benzathine],0.66
10,Nc1nc(=O)[nH]cc1F [Flucytosine],17.8
11,C/C=C\c1ccc(O)c(OC)c1 [Isoeugenol],0.2
12,COc1cc2c(cc1OC)-c1cc3ccc(OC)c(OC)c3c[n+]1CC2 [Palmatine],1.01
13,CCC(C)C1OC2(CCC1C)CC1CC(CC=C(C)C(OC3CC(OC)C(OC4CC(OC)C(O)C(C)O4)C(C)O3)C(C)C=CC=C3COC4C(O)C(C)=CC(C(=O)O1)C34O)O2 (stereo not given) [Ivermectin],1.17
14,COc1ccc([C@@H]2Sc3ccccc3N(CCN(C)C)C(=O)[C@@H]2OC(C)=O)cc1 [Diltiazem HCl],-0.74
15,COc1ccc2c3c1O[C@H]1C[C@@H](O)C=C[C@@]31CCN(C)C2 [Galanthamine],1.76
16,Cc1cc(O)c(C(=O)N[C@@H](C(=O)N[C@@H]2C(=O)N3C(C(=O)O)=C(CSc4nnnn4C)CS[C@H]23)c2ccc(O)cc2)cn1 [Cefpiramide sodium],0.57
17,CO/N=C(\C(=O)N[C@@H]1C(=O)N2C(C(=O)OCOC(=O)C(C)(C)C)=C(/C=C\c3scnc3C)CS[C@H]12)c1csc(N)n1 [Cefditoren Pivoxil],1.45
18,CO[C@@H]1[C@@H](O[C@@H]2O[C@H](C)[C@@H](O[C@H]3C[C@@](C)(O)[C@@H](O)[C@H](C)O3)[C@H](N(C)C)[C@H]2O)[C@@H](CC=O)C[C@@H](C)[C@@H](O[C@H]2CC[C@H](N(C)C)[C@@H](C)O2)/C=C/C=C/C[C@@H](C)OC(=O)C[C@H]1OC(C)=O [Acetylspiramycin (ASPM)],0.27
19,CN(C)CCc1c[nH]c2ccc(C[C@H]3COC(=O)N3)cc12 [Zolmitriptan],-1.06
20,O=c1ccc2cc(O)c(O)cc2o1 [Esculetin],3.75

row,SMILES,z-score of subpopulation abundance
1,Nc1ccc(C(=O)O)c(O)c1 [4-Aminosalicylic acid],0.06
2,Cc1c(Cl)cccc1Nc1ccccc1C(=O)O [Tolfenamic Acid],-1.11
3,CCN(CC)CCOC(=O)c1ccc(N)cc1 [Procaine],-0.99
4,CC1(C)CC[C@]2(C(=O)O)CC[C@]3(C)C(=CC[C@@H]4[C@@]5(C)CC[C@H](O)C(C)(C)[C@@H]5CC[C@]43C)[C@@H]2C1 [Oleanolic Acid],1.05
5,O=C(O[C@@H]1C[C@@H]2C[C@H]3C[C@H](C1)N2CC3=O)c1c[nH]c2ccccc12 [Dolasetron Mesylate],1.09
6,CO/N=C(\C(=O)N[C@@H]1C(=O)N2C(C(=O)O)=CCS[C@H]12)c1csc(N)n1 [Ceftizoxime],-0.82
7,CCNC(=O)[C@@H]1CCCN1C(=O)[C@H](CCCNC(=N)N)NC(=O)[C@H](CC(C)C)NC(=O)[C@@H](CC(C)C)NC(=O)[C@H](Cc1ccc(O)cc1)NC(=O)[C@H](CO)NC(=O)[C@H](Cc1c[nH]c2ccccc12)NC(=O)[C@H](Cc1c[nH]cn1)NC(=O)[C@@H]1CCC(=O)N1 [Leuprolide Acetate],0.95
8,Nc1ccc2cc3ccc(N)cc3nc2c1 [Proflavine Hemisulfate],6.84
9,Clc1ccc(C(Cn2ccnc2)OCc2ccsc2Cl)c(Cl)c1 (stereo not given) [Tioconazole],3.87
10,CCn1cc(C(=O)O)c(=O)c2cc(F)c(N3CCNC(C)C3)c(F)c21 (stereo not given) [Lomefloxacin HCl],1.66
11,Cc1cccc(C)c1OCC(C)N (stereo not given) [Mexiletine HCl],-0.64
12,COc1cc([C@@H]2c3cc4c(cc3[C@@H](O[C@@H]3O[C@@H]5CO[C@@H](c6cccs6)O[C@H]5[C@H](O)[C@H]3O)[C@H]3COC(=O)[C@H]23)OCO4)cc(OC)c1O [Teniposide],0.99
13,CCC[S+]([O-])c1ccc2[nH]c(NC(=O)OC)nc2c1 (stereo not given) [Albendazole Oxide],0.14
14,Nc1nc2ccc(OC(F)(F)F)cc2s1 [Riluzole],-0.84
15,Clc1ccc(CCC(Cn2ccnc2)Sc2c(Cl)cccc2Cl)cc1 (stereo not given) [Butoconazole],1.61
16,Cn1nnnc1SCC1=C(C(=O)O)N2C(=O)[C@@H](NC(=O)[C@H](OC=O)c3ccccc3)[C@H]2SC1 [Cefamandole nafate],0.71
17,C#CCC(Cc1cnc2nc(N)nc(N)c2n1)c1ccc(C(=O)N[C@@H](CCC(=O)O)C(=O)O)cc1 (stereo not given in full) [Pralatrexate],5.98
18,CCN(CC)CC#CCOC(=O)C(O)(c1ccccc1)C1CCCCC1 (stereo not given) [Oxybutynin],-0.23
19,C[C@H](NCc1ccc(OCc2cccc(F)c2)cc1)C(N)=O [Safinamide Mesylate],1.04
20,O=C(Nc1cccc(C2=NCCN2)c1)Nc1cccc(C2=NCCN2)c1 [Imidocarb dipropionate],-0.79
